The structures appear in SMILES notation. Hit rate of the full screen: of about 96,000 compounds, about 19,000 (20%) were called active. These entries were drawn from the full list. A number with no mark means an inactive call.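 How the source made its calls: active means blocking of liver enzyme CYP2C9 beyond about 50% at 5 µM (limit read from the data); inactive means the rest.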

Sequence of Cytochrome P450 2C9 (Homo sapiens) (P11712 whole entry, looked up): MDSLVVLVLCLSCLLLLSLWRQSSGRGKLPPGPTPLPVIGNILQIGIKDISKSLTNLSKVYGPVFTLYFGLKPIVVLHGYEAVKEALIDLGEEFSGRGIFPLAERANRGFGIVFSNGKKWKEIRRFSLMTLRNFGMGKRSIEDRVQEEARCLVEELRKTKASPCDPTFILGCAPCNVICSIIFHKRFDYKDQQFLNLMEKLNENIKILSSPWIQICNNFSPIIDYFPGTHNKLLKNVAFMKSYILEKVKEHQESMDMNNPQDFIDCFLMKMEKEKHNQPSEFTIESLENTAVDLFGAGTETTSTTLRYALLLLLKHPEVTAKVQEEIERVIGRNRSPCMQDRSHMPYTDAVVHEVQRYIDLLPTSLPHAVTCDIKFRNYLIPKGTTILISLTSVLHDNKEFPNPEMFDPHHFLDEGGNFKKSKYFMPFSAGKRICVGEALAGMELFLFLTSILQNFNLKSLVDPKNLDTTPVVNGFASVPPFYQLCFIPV

This assay concerns the target Cytochrome P450 2C9 (Homo sapiens) (UniProt P11712). Nature of the assay: blockers of cytochrome P450 2C9 activity – biochemical, luminescence, ADME assay, primary screen (AID 777). The conditions noted are these: CYP2C9 Supersomes, luciferin-H conversion, at 5 µM, stronger effect = higher value.
Usually inhibition stands for the drop in the measured response relative to a control, in per cent. `CCOCCc1c(O)nc(SCC(=O)NCc2ccco2)[nH]c1=O`: the inhibition was -8.3%.

`O=S(=O)(NCC1OCCc2ccccc21)c1ccccc1` (configuration not stated): the inhibition was 3%.

As to `Cc1cc(NC(=O)c2cccc(N3C(=O)CCC3=O)c2)no1`, the inhibition was 3.5%.

As to `S=C1SCN(CCN2CCOCC2)CN1Cc1ccccc1`, the inhibition is 22.3%.

On to `CC(Oc1ccc(-c2ccccc2)c(F)c1)c1ccn(S(=O)(=O)c2cccc3ccccc23)n1` (configuration not stated), for which the inhibition was 76.9% (active).

On to `O=c1c2ccccc2nc2n1C(CSCc1cccc(C(F)(F)F)c1)CS2` (configuration not stated), for which the inhibition is 38.6%.

Turning to `Cc1ccc(N(NC(=O)C(C)(C)O)C(=O)c2ccccc2)cc1C`, the inhibition was 2.5%.

Regarding `Cc1ccc2[nH]c(=O)c(COC(=O)c3ccccn3)cc2c1`, the inhibition is 8.6%.

Regarding `CCOC(=O)CSc1nnc(CNc2nc(-c3ccccc3)cs2)n1C`, the inhibition was -2.1%.

For `COc1ccc(S(=O)(=O)N2CCN(C(=O)c3cccs3)CC2)cc1OC`, the inhibition is -35.4%.

Turning to `COc1ccccc1C(=O)Oc1ccc(N2C(=O)CCC2=O)cc1`, the inhibition was -113%.

For the molecule `O=C(CSc1nnc(-c2cccs2)n1-c1ccccc1)NCc1ccco1`, the inhibition was 70.7% (active).

For the molecule `COc1ccc(S(=O)(=O)Nc2c(C)n(C)n(-c3ccccc3)c2=O)cc1`, the inhibition is -4.2%.

Turning to `O=C(COC(=O)c1n[nH]c2ccccc12)NCc1ccccc1`, the inhibition was 41.3%.

As to `COc1ccc(CN2CN(C(C)C)CSC2=S)cc1`, the inhibition is 34%.

As for `COc1ccc(-c2nc3ccccc3n2CCC(C)C)cc1OC`, the inhibition was 59.6% (active).

On to `Cc1cc(NC(=O)COC(=O)c2ccc(F)c(S(=O)(=O)N3CCOCC3)c2)no1`, for which the inhibition was -0.2%.

Take `Cc1csc2ncc(C(=O)N(Cc3ccccc3)c3ccccn3)c(=O)n12`: the inhibition is 6.4%.

On to `COc1ccc(C2C(C#N)=C(N)Oc3n[nH]c(C)c32)cc1CN1CCN(c2ccc(F)cc2)CC1` (configuration not stated), for which the inhibition is 28%.

In the case of `Nc1nc(C23CC4CC(CC(C4)C2)C3)cs1`, the inhibition is 73.6% (active).

Regarding `CCOC(=O)c1nnn(-c2nc(OC)nc(N(C)C)n2)c1-c1ccccc1`, the inhibition is 6.1%.

`CCOC(=O)C1(C(F)(F)F)N=C(N(C)C)OC(N(C)C)=N1`: the inhibition is 5.6%.

In the case of `CCOc1cc(NC(=O)c2ccco2)c(OCC)cc1NC(=O)COc1ccccc1`, the inhibition is 11.6%.

Regarding `Cc1ccc(Cc2cnc(N)s2)o1`, the inhibition is 3%.

For `COc1ccc(Nc2nc(Cl)nc(NCc3ccco3)n2)cc1`, the inhibition is 5.9%.

For `Cc1ccc(F)cc1NC(=O)c1cccc(N(C)C)c1`, the inhibition is -1.6%.

As to `CC1(C)CC(O)C(CCC(O)c2ccccc2)C(C)(C)N1` (configuration not stated), the inhibition is -1.7%.

Take `CS(=O)(=O)N(CC(=O)N1CCN(c2cccc(Cl)c2)CC1)c1ccccc1`: the inhibition was 54.7% (active).

Consider `C=CCn1c(Cn2nnc3ccccc32)nnc1SCC(=O)N/N=C/c1cc(Br)cc(OC)c1O`, for which the inhibition was 54% (active).

As for `Cc1cc(O)ccc1-c1cnc2ccccc2n1`, the inhibition was -7.4%.

Regarding `COc1ccc(C(=O)Oc2cc(/C=N/NS(=O)(=O)c3ccc(C)cc3)ccc2OC)cc1`, the inhibition is 29.8%.

Regarding `CCc1c(C)n([O-])c2c([n+]1=O)CCCCC2`, the inhibition was -11.5%.

For the molecule `CS(=O)(=O)N1CCCC(C(=O)N2CCOCC2)C1` (configuration not stated), the inhibition is -11.8%.

`CCn1ncc(C2=NOC(C(=O)N3CCN(c4ccccc4)CC3)C2)c1C` (configuration not stated): the inhibition is -12.4%.

As for `O=S(=O)(c1cnccc1N1CCN(/N=C/c2ccc(Br)cc2)CC1)N1CCCCC1`, the inhibition was -9.2%.

Take `CCOc1cc(C2C(C(=O)OC)=CN(C3CCCC3)C=C2C(=O)OC)cc(Br)c1O`: the inhibition is -9.6%.

In the case of `CCC1CCCCN1CCNC(=O)c1[nH]c(C)c(C(C)=O)c1C` (configuration not stated), the inhibition was 9.6%.

For `CCCCOc1ccc(Cl)cc1CSc1nncn1N`, the inhibition is 74.2% (active).

Consider `CC1(C)Cc2nc3sc4c(SCC(=O)NC(c5ccccc5)c5ccccc5)ncnc4c3cc2CO1`, for which the inhibition is 20.2%.

Take `O=S(=O)(Cc1cc(Sc2ccccc2)nc(-c2ccccc2)n1)c1ccccc1`: the inhibition is 52.5% (active).

`CC1CCC(N2CC(=O)N(Cc3ccc4c(c3)OCO4)C(c3ccc(F)cc3)C2=O)CC1` (configuration not stated): the inhibition is 39.6%.

For the molecule `O=C(C1CCC1)N1CCc2cc(S(=O)(=O)NCc3cccnc3)ccc21`, the inhibition was 32.9%.

In the case of `N#Cc1cccc(NC(=O)CCC2CCCC2)c1`, the inhibition is 56.8% (active).

Take `COc1cccc(NC(=O)CN(C)S(=O)(=O)c2ccc(C)cc2)c1`: the inhibition was 19%.

Take `O=S(=O)(/C=C/c1ccccc1)NCCc1ccccn1`: the inhibition was -35.1%.

With `CCOC(=O)C1CCCN(C(=O)c2sc3nc(C)nc(N4CCOCC4)c3c2C)C1` (configuration not stated), the inhibition is 23.1%.

With `Cc1ccccc1CSCCNC(=O)c1ccc(N(C)S(=O)(=O)c2ccccc2)cc1`, the inhibition is 94.3% (active).

For the molecule `CCOC(=O)C(CCOc1cccc(CC)c1)C(=O)OCC`, the inhibition was 57% (active).

On to `COc1ccc([N+](=O)[O-])cc1C1NN=C(c2cccc3ccccc23)S1` (configuration not stated), for which the inhibition was -70.8%.

Regarding `CCOc1ccc(CN(Cc2ccco2)S(=O)(=O)c2ccc(-n3cnnn3)c(OC)c2)cc1`, the inhibition was 65.1% (active).

Regarding `Cc1ccc(C(C(=O)NC2CCCCC2)N(C(=O)c2csnn2)C2CC2)o1` (configuration not stated), the inhibition is 26.6%.

As to `CCc1ccc(-c2cc(C(=O)NCc3ccco3)c3ccccc3n2)s1`, the inhibition was 39.4%.

For `Cc1onc(-c2ccccc2)c1C(=O)N1CCOCC1`, the inhibition is -1.3%.

As for `Cc1nnc(SCC(=O)N(C(C)C)C(C)C)nc1C`, the inhibition is -18.5%.

`CCn1c(COc2cccc(OC)c2)nnc1SCC(=O)N1CCOCC1`: the inhibition is 15.4%.

Regarding `Cc1nn(C)c(Oc2ccccc2)c1[N+](=O)[O-]`, the inhibition is 29.1%.

In the case of `O=C(/C=C/c1ccccc1)N/C(=C/c1ccccc1)C(=O)Nc1ccccc1O`, the inhibition is 62.7% (active).

For the molecule `CC(C)CCOc1ccc(C(=O)C[N+]2(C)CCOCC2)cc1`, the inhibition was 11%.

In the case of `N=c1n(Cc2ccc(Cl)cc2)c2ccccc2n1CC(O)c1ccco1` (configuration not stated), the inhibition is 23.2%.

On to `O=C(Nc1ccc2c(c1)OCO2)C1CC(c2c(F)cccc2Cl)=NO1` (configuration not stated), for which the inhibition was -159%.

With `CC/S(CC1CC1(Cl)Cl)=N\S(=O)(=O)c1ccc(C)cc1` (configuration not stated), the inhibition is -9%.

With `O=C(O)CCSc1nnc(-c2ccccc2)n1-c1ccccc1`, the inhibition was -14.5%.

Take `CCc1c(C)nc(N2CCN(Cc3ccccc3)CC2)[nH]c1=O`: the inhibition is 10.1%.

As for `N#CCSc1nc2ccc(N3CCOCC3)cc2c(=O)n1CCc1ccccc1`, the inhibition was 30.9%.

In the case of `O=C(COc1ccc(Cl)cc1)NCCC1=CCCCC1`, the inhibition was 40.4%.

Regarding `O=C(CN1CCOCC1)Nc1c2c(nc3c1CCC3)CCC2`, the inhibition was -11.6%.

As to `COc1ccc(Cl)cc1S(=O)(=O)Nc1cccc(C(=O)O)c1`, the inhibition is 14.1%.

`O=C(O)CCC(=O)NCc1ccc(C(=O)O)cc1`: the inhibition is 6.1%.

Consider `O=C1c2ccccc2C(=O)N1CCC(c1ccccc1)c1ccco1` (configuration not stated), for which the inhibition was 40.2%.

For the molecule `Cc1cc(NC(=O)CN2CCCC(C)C2)n(-c2nc3ccccc3s2)n1` (configuration not stated), the inhibition was 22.2%.

`COc1ccccc1-n1cnc2cc(C(=O)NCC3CCCO3)ccc21` (configuration not stated): the inhibition is -36.5%.

Consider `Cc1occc1C(=O)Nc1nnc(C2CCCCC2)s1`, for which the inhibition is 0.6%.

Consider `COC(=O)c1sc(NC(=O)c2csc3c2CCCC3)nc1C`, for which the inhibition was -7.3%.

With `CC1CCCCC1NC(=O)CSc1nnc(N)s1` (configuration not stated), the inhibition is -16.3%.

Regarding `CCC(=O)Nc1nc2ccccc2n1Cc1ccccc1C`, the inhibition is -6.9%.

Turning to `CCCCCCn1c(SCC(=O)c2ccccc2)nc2c1c(=O)[nH]c(=O)n2C`, the inhibition is 18.7%.

As to `Cc1ccc(S(=O)(=O)NCc2cn3ccsc3n2)c(C)c1`, the inhibition is 21.3%.

As to `CN(c1nc2ccccc2n2c(-c3ccco3)nnc12)S(=O)(=O)c1ccccc1`, the inhibition was 15.3%.

On to `Cc1cccc(C(=O)Nc2nnc(Cc3c[nH]c4ccccc34)s2)c1`, for which the inhibition is -4.3%.

As to `COc1cc(C(=O)OC(C)C(=O)NCC2CCCCC2)cc(NC(=O)c2ccco2)c1OC` (configuration not stated), the inhibition is 81.6% (active).

Take `C[N+]1(CCNC(=O)/C=N/O)CCCCC1`: the inhibition is 5.6%.

`CCCCc1nc2c(=O)[nH]c3ccccc3c2o1`: the inhibition is -4.4%.

Take `O=c1c2ccccc2nnn1CSc1nc2sc3c(c2c(=O)n1CC1CCCO1)CCC3` (configuration not stated): the inhibition is 84.8% (active).

Consider `Cc1nc(-c2ccccc2)sc1C(=O)/C=C/c1ccccc1`, for which the inhibition was 15.9%.

Turning to `CCOC(=O)c1cccc(NC(=O)CN(c2ccc(C)cc2)S(=O)(=O)c2c(C)noc2C)c1`, the inhibition was 65.9% (active).

Consider `C=C1c2cc(CC)ccc2NC(=O)N1c1ccc(C)cc1`, for which the inhibition is 10.6%.

For the molecule `CCOc1ccc(S(=O)(=O)NCC2CCCO2)cc1` (configuration not stated), the inhibition was 7.4%.

For `Cc1cc(NC(=O)CS(=O)(=O)c2cn(C)c3ccccc23)no1`, the inhibition was -20.5%.

Regarding `COC(=O)c1cc(NC(=O)CN2CCC(C(N)=O)(N3CCCCC3)CC2)cc(C(=O)OC)c1`, the inhibition was 13.2%.

On to `Cc1cc(=O)[nH]c(SCc2cccc(F)c2)n1`, for which the inhibition was 23.7%.

Take `CCOc1cccc(C(=O)Nc2cccnc2)c1`: the inhibition was 4.7%.

For the molecule `CCNC(=O)c1sccc1-n1cccc1`, the inhibition is 16.1%.

For the molecule `Cc1c(CN2CCC(C)CC2)c(=O)n(-c2ccccc2)n1C`, the inhibition is -8%.

For `Nc1c(C(=O)NCc2ccccc2)sc2nc3c(cc12)C(=O)CCC3`, the inhibition was 6%.

For `CCCCOC(=O)Cn1c(=N)n(CCN(CC)CC)c2ccccc21`, the inhibition is -37.7%.

`CCSC1=C(C#N)C(=O)n2c1cc1c2CCCC1`: the inhibition is -14.3%.

As for `O=C(c1ccco1)N1CCN(C(=O)C2CCCN(S(=O)(=O)c3cccc4nsnc34)C2)CC1` (configuration not stated), the inhibition is 12.6%.
